According to PubChem BioAssay AID1016 (Sanford-Burnham Center for Chemical Genomics, 2008):
Hit rate of the full screen: of about 200,000 compounds, about 330 (0.17%) were called active.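 Rule for the calls: active = activation factor of 2 or more at 20 µM, a signal rise over negative controls twice the positive control's; inactive = the rest.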 The full list was thinned out, with actives kept by preference.

What follows are compounds tested on alkaline phosphatase, intestinal [Bos taurus] (assay: bovine intestinal alkaline phosphatase activators, primary screen, biochemical, bovine IAP, CDP-star luminescence (AID 1016)). Conditions: purified bovine IAP, 30 min, at 20 µM, stronger effect = higher value, fold of DMSO-control signal, blank-subtracted.

Activation factor, active:
Oc1c(C(c2ccccn2)N2CCOCC2)ccc2cccnc12 (stereo not given) 2
CCCn1c(C(O)c2cc(OC)ccc2OC)nc2ccccc21 (stereo not given) 73.3
COc1ccccc1NC1=NC(c2ccc(Cl)cc2)N=C(N)N1 (stereo not given) 2.7

Activation factor, inactive:
O=C(O)CSCC(=O)Nc1cccc(C(F)(F)F)c1 0.9
O=C(COc1ccc(-c2ccccc2)cc1)NN=C1CCCC1 1
CC(C)CC(CO)N1CCN(C(=O)c2ccc(Cl)cc2Cl)CCC1=O (stereo not given) 1.2
Fc1ccc(CNCc2ccc(Br)cc2)cc1 0.9
COc1ccc(NC(=O)CN2CCN(S(=O)(=O)c3ccc(F)cc3)CC2)cc1Cl 0.9
CCOc1cc(NC(=S)NCc2ccco2)c(OCC)cc1NC(=O)c1ccco1 1
O=C(Nc1cc(S(=O)(=O)N2CCOCC2)ccc1Cl)c1cc(=O)c2ccccc2o1 1.3
COCCCNC(=O)Cn1cc(/C=C(\C#N)C(=O)N2CCN(c3ccccc3)CC2)c2ccccc21 1
CC1Cc2nc(SCC(=O)Nc3ccccc3F)n(C)c(=O)c2S1 (stereo not given) 1.1
Cc1cc(Br)ccc1SCC(=O)OCC(=O)NCc1ccc2c(c1)OCO2 0.8
COc1ccc(/C=N/NC(=O)CNC(=O)c2ccc(S(=O)(=O)N3CCCC3)cc2)c(OC)c1 1.1
CC(C)C1Nc2c(C(=O)O)cccc2C(Nc2ccccc2C(=O)O)C1(C)C (stereo not given) 1.1
C/C(Cc1ccccc1)=N\NC(=O)CNC(=O)c1cccc(Br)c1 0.9
Cc1ccc(S(=O)(=O)Nc2nc(N)n(-c3ccccc3)n2)cc1 1.2
CCn1c(C(C)C)n[nH]c1=S 0.9
CS(=O)(=O)n1nc(-c2ccco2)nc1N 1.2
CN(C)S(=O)(=O)c1cccc(NC(=O)COC(=O)C2(c3ccccc3F)CCCC2)c1 1.1
